# In PubChem BioAssay (NCATS):
# Records with an inconclusive call do not appear. Entries that show only a call come without a potency. Values without a mark were called inactive. Activity calls are given as the source filed them. Calls follow the shape of the dose curve; as a rule, active = well fitted cell-killing curve with a large enough effect; inconclusive = small, poorly fitted or top-dose-only effect, or effect the other way; inactive = no such curve, though single readings can be large or run the other way.
# How the values were obtained:
# [1] = Quantitative High-Throughput drug screen in 47 multiple myeloma cell lines against the NCATS MIPE library collection: OPM2_DSMZ cell viability assay (AID 1919872); also: nearly all actives have a fitted effect of over 30% in size
# In short: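 Viability readout: CellTiter-Glo luminescence following 5 min room-temperature incubation with reagent. Prior exposure: 48 h, 37C, humidified 5% CO2, 500 cells per well.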
# [2] = Quantitative High-Throughput drug screen in 47 multiple myeloma cell lines against the NCATS MIPE library collection: KMS11_JCRBsus cell viability assay (AID 1919873); also: nearly all actives have a fitted effect of over 50% in size
# In short: (§1)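 ATP-based luminescence (CellTiter-Glo, 5 min RT incubation) quantified surviving cells following two days' treatment with MIPE 4.0 agents at 37 °C, 5% CO2.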
# [3] = Quantitative High-Throughput drug screen in 47 multiple myeloma cell lines against the NCATS MIPE library collection: RPMI8226_ATCC cell viability assay (AID 1919871); also: nearly all actives have a fitted effect of over 30% in size
# In short: as §1
# [4] = Quantitative High-Throughput drug screen in 47 multiple myeloma cell lines against the NCATS MIPE library collection: KMS28BM_JCRB cell viability assay (AID 1919874); also: nearly all actives have a fitted effect of over 35% in size
# In short: as §1
# Potency is read from the fitted curve at half-maximal effect.
compound,measurement,setting,value
CC(C)(C)[C@H](NC(=O)c1ccc(N)c(Cl)c1)C(=O)N1CCC[C@@H]1C(=O)N[C@H](C#N)CC(=O)O,viability (% of DMSO),[1],102% [at 3.51 µM]
same,viability (% of control),[2],102% [at 3.51 µM]
C=C[C@@H]1CN2CCC1C[C@H]2[C@H](O)c1ccnc2ccc(OC)cc12 (stereo not given in full),Potency,[3],inactive
same,Potency,[1],inactive
same,Potency,[4],inactive
Cc1ccc(-n2[nH]c(C)c(N=Nc3cccc(-c4cccc(C(=O)O)c4)c3O)c2=O)cc1C,Potency,[2],23.5 µM (active)
Oc1cc(-c2nc(-c3ccccc3)[nH]c2-c2ccncc2)ccc1Cl,Potency,[3],16.6 µM (active)
same,Potency,[2],14.8 µM (active)
c1coc(CNc2ncnc3nc[nH]c23)c1,Potency,[1],inactive
same,Potency,[2],inactive
same,Potency,[4],inactive
CC(=CC(=O)Nc1ccccc1C(=O)O)c1ccc2ccccc2c1,Potency,[1],inactive
same,Potency,[2],inactive
same,Potency,[4],inactive
CC(O)(C#Cc1ccc2c(c1)N(c1nc(N)ncc1Cl)CC2)c1nccs1 (stereo not given),Potency,[2],18.7 µM (active)
O=C(NC1CC1)c1cccc(-c2ccc3c(NC(=O)C4CC4)n[nH]c3c2)c1,Potency,[1],14.8 µM (active)
same,Potency,[2],7.43 µM (active)
CCCCCCCN(CC)CCCC(O)c1ccc(NS(C)(=O)=O)cc1 (stereo not given),Potency,[3],inactive
same,Potency,[4],inactive
CC(C)c1cc(C(C)C)c(CC(=O)NS(=O)(=O)Oc2c(C(C)C)cccc2C(C)C)c(C(C)C)c1,Potency,[1],23.5 µM (active)
same,Potency,[2],2.35 µM (active)
same,Potency,[4],inactive
O=C(NCc1ccccc1)[C@H](Cc1ccccc1)NC(=O)[C@@H]1O[C@@H]1C(=O)NCCc1ccc(O)cc1,Potency,[1],inactive
same,Potency,[4],inactive
COc1ccc(C=Cc2cc(OC)c(OC)c(OC)c2)cc1NC(=O)[C@H](N)CO,Potency,[3],0.0264 µM (active)
same,Potency,[1],0.0083 µM (active)
same,Potency,[4],0.0118 µM (active)
CS(=O)(=O)N1CCc2c(-c3cnc(N)nc3)nc(N3CCOCC3)nc21,Potency,[1],1.05 µM (active)
Oc1ccc([C@@H]2Oc3ccc(O)cc3[C@@H]3CCC[C@@H]32)cc1,Potency,[1],33.2 µM (active)
same,Potency,[2],7.43 µM (active)
same,Potency,[4],14.8 µM (active)
CON=C(C(=O)N[C@@H]1C(=O)N2C(C(=O)O)=C(CSC(=O)c3ccco3)CS[C@H]12)c1csc(N)n1,Potency,[1],inactive
same,Potency,[2],inactive
same,Potency,[4],inactive
CC(=O)O[C@@]12CO[C@H]1C[C@H](O)[C@@]1(C)C(=O)[C@H](O)C3=C(C)[C@@H](OC(=O)C(O)[C@@H](NC(=O)OC(C)(C)C)c4ccccc4)C[C@@](O)([C@@H](OC(=O)c4ccccc4)[C@@H]21)C3(C)C (stereo not given in full),Potency,[1],inactive
same,Potency,[2],inactive
same,Potency,[4],inactive
Nc1cccc2c1C(=O)N(C1CCC(=O)NC1=O)C2=O (stereo not given),Potency,[1],0.0012 µM (active)
same,Potency,[4],inactive
C[C@H](O)[C@@H]1C(=O)N2C(C(=O)O)=C(S[C@@H]3CN[C@H](CNS(N)(=O)=O)C3)[C@@H](C)[C@@H]12,Potency,[1],inactive
same,Potency,[2],inactive
same,Potency,[4],inactive
COc1ccc(CCC(=O)c2c(O)cc(O[C@@H]3O[C@H](CO)[C@@H](O)[C@H](O)[C@@H]3O[C@@H]3O[C@@H](C)[C@H](O)[C@@H](O)[C@@H]3O)cc2O)cc1O,Potency,[1],inactive
same,Potency,[2],inactive
same,Potency,[4],inactive
O=C(O)C[C@H](O)C[C@H](O)C=Cc1c(C2CC2)nc2ccccc2c1-c1ccc(F)cc1,Potency,[3],16.6 µM (active)
same,Potency,[2],7.43 µM (active)
C=C1C(=CC=C2CCC[C@]3(C)[C@@H]([C@H](C)CCCC(C)(C)O)CC[C@@H]23)C[C@@H](O)C[C@@H]1O,Potency,[2],9.35 µM (active)
same,Potency,[4],1.87 µM (active)
CCc1nc(-c2cccc(C)c2)c(-c2ccnc(NC(=O)c3ccccc3)c2)s1,Potency,[1],18.7 µM (active)
same,Potency,[2],20.9 µM (active)
OCCN1C[C@H](O)[C@@H](O)[C@H](O)[C@@H]1CO,Potency,[1],inactive
same,Potency,[2],inactive
CN[C@H](CC(C)C)C(=O)N[C@H]1C(=O)N[C@@H](CC(N)=O)C(=O)N[C@@H]2C(=O)N[C@H]3C(=O)N[C@H](C(=O)N[C@H](C(=O)O)c4cc(O)cc(O)c4-c4cc3ccc4O)[C@H](O)c3ccc(c(Cl)c3)Oc3cc2cc(c3O[C@@H]2O[C@H](CO)[C@@H](O)[C@H](O)[C@@H]2O[C@H]2C[C@](C)(N)[C@H](O)[C@H](C)O2)Oc2ccc(cc2Cl)[C@H]1O,Potency,[1],inactive
same,Potency,[2],inactive
same,Potency,[4],inactive
O=C1CSC(=O)N1C(CCc1ccncc1)COc1ccc(-c2cccc([N+](=O)[O-])c2)cc1 (stereo not given),Potency,[3],7.43 µM (active)
same,Potency,[2],11.8 µM (active)
NC[C@H]1O[C@H](O[C@H]2[C@@H](O)[C@@H](O[C@H]3O[C@H](CO)[C@@H](O)[C@H](N)[C@@H]3O)[C@H](N)C[C@@H]2N)[C@H](N)C[C@H]1O,Potency,[1],inactive
C#Cc1cccc(Nc2ncnc3cc(OCCOC)c(OCCO)cc23)c1,Potency,[2],8.33 µM (active)
same,Potency,[4],8.33 µM (active)
O=C(Nc1cc2cc[nH]c2cn1)c1ccccc1,Potency,[3],13.2 µM (active)
same,Potency,[2],11.8 µM (active)
same,Potency,[4],5.26 µM (active)
CCN1CCN(C(=O)N[C@H](C(=O)N[C@@H]2C(=O)N3C(C(=O)O)=C(CSc4nnnn4C)CS[C@@H]23)c2ccc(O)cc2)C(=O)C1=O,Potency,[1],inactive
same,Potency,[2],inactive
same,Potency,[4],inactive
O=C1NC(O)CCN1[C@@H]1O[C@H](CO)[C@H](O)[C@H]1O (stereo not given in full),Potency,[1],inactive
same,Potency,[2],inactive
same,Potency,[4],inactive
COC(=O)[C@H](CCCN=C(N)N)NS(=O)(=O)c1ccc(C)cc1,Potency,[1],inactive
same,Potency,[2],inactive
same,Potency,[4],inactive
Nc1ccn(C[C@@H](CO)OCP(=O)(O)O)c(=O)n1,Potency,[3],inactive
same,Potency,[4],inactive
Cc1cc(-c2nnc3n2CCCCC3)c(C)n1-c1ccccc1,Potency,[1],inactive
same,Potency,[2],inactive
CC(Cc1ccc(O)c(O)c1)(NN)C(=O)O (stereo not given),Potency,[2],26.4 µM (active)
same,Potency,[4],inactive
O=C1NC(=O)C(=Cc2ccc3nccc(-c4ccncc4)c3c2)S1,Potency,[3],0.235 µM (active)
same,Potency,[2],0.0662 µM (active)
same,Potency,[4],0.372 µM (active)
COc1ccc(Nc2cc(-c3cnc(N)nc3)nc(N3CCOCC3)n2)cn1,Potency,[1],7.43 µM (active)
same,Potency,[2],0.469 µM (active)
COc1cc2c(cc1O)CCC1C2CC[C@@]2(C)C1CC[C@@H]2O (stereo not given in full),Potency,[1],3.72 µM (active)
same,Potency,[2],0.743 µM (active)
same,Potency,[4],0.935 µM (active)
O=c1[nH]c(=O)n([C@H]2C[C@@H](O)[C@@H](CO)O2)cc1F,Potency,[2],0.526 µM (active)
same,Potency,[4],20.9 µM (active)
Nc1nc(N)c2nc(-c3cccc(O)c3)c(-c3cccc(O)c3)nc2n1,Potency,[4],20.9 µM (active)
